From PubChem
Shown are actives, neighbours in structure and some others; about 19% of the full set was active somewhere.
DT40 TDP1 no CPT: qHTS for Inhibitors of human tyrosyl-DNA phosphodiesterase 1 (TDP1): qHTS in cells in absence of CPT; Potency, µM (highest dose often 46.2 µM), inactives show at the top dose activity change, negative = growth inhibition, hits mostly inhibitors; hit rate 15% among 420,000; DT40 Tdp1-/- hTDP1 cells, no CPT, ATP luminescence, 48 h; further: potency means the concentration at half of the fitted maximal effect; on the % scale 0 is the no-effect control and ±100 the full control effect; nearly all actives have a fitted effect of over 55% in size
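Chicken DT40 Tdp1-/- cells complemented with human TDP1, screened without camptothecin (DMSO vehicle only), 400 cells/well. Compounds pin-transferred, cells incubated at 37 °C for at least 48 hr. Growth read as ATP-dependent luminescence (CellTiter-Glo, 30 min at RT).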
DT40 TDP1 CPT: DT40-hTDP1 cell growth loss with CPT; chicken DT40 Tdp1-/-;hTDP1 cells + 20 nM CPT, ATP luminescence, 48 h; Potency, µM (top dose mostly 46.2 µM), for the others: at the top dose activity change, negative = growth inhibition, hits mostly inhibitors; hit rate 12% among 420,000; further: potency means the concentration at half of the fitted maximal effect; on the % scale 0 is the no-effect control and ±100 the full control effect; nearly all actives have a fitted effect of over 55% in size
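Chicken DT40 Tdp1-/- cells complemented with human TDP1, 400 cells/well, exposed to compounds plus 20 nM camptothecin for at least 48 h at 37 C; viability read as ATP content by CellTiter-Glo luminescence.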
IL1B secr inh: inflammasome signaling inhibition, IL-1 beta readout. THP-1 LPS/ATP IL-1B secretion, AlphaLISA, 16 h; active compounds read low. AID 743279. hit rate 4.7% among 360,000. activity change, % at 57.5 µM; in the data active means activity change below about -50%; inconclusive means mostly about -30% to -49%; further: on the % scale 0 is the no-effect control and ±100 the full control effect
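THP-1 cells pretreated 1 hr with compounds (up to 57.5 uM final), then stimulated with LPS (250 ng/mL final) plus ATP (1.25 mM final); secreted IL-1B measured by AlphaLISA after 16 hr, decreased signal indicating inhibition.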
HepG2 viability: counter-screen for TGF-b inhibitors: cytotoxicity in HepG2 cells | AID 588856 | hit rate 0.76% among 410,000 | Potency, µM (top dose mostly 46.1 µM), without a hit: top-dose activity change, negative = cytotoxicity, actives largely listed as cytotoxic | HepG2 CAGA-GFP viability, ATP luminescence, 18 h; further: potency means the concentration at half of the fitted maximal effect
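HepG2 CAGA-GFP cells (1000/well, DMEM with 1% FBS) received compound, then TGF-beta at 500 pg/mL final, and were incubated 18 hours at 37 degrees C. Viability was read by CellTiter-Glo luminescence. Media-only wells were set as complete cell-killing and DMSO as no toxicity.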
TGFb inhibitor: blocks TGF-b signaling; HepG2 CAGA-GFP TGF-b/SMAD3 reporter, GFP fluorescence, 18 h; TGF-beta stimulated, 500 pg/mL final; Potency, µM (top dose mostly 46.1 µM), for the others: top-dose activity, negative = inhibition, actives largely listed as inhibitors; hit rate 1.2% among 410,000; AID 588855; further: potency means the concentration at half of the fitted maximal effect; on the % scale 0 is the no-effect control and ±100 the full control effect; nearly all actives have a fitted effect of over 65% in size
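HEPG2 CAGA-GFP, 1000 cells/well; 2 h settle, 37 C; cpd via pin tool; TGF-b 500 pg/mL final; 18 h, 37 C; GFP imaging ex488/em500-530; %Activity normalised to -TGF-b and +DMSO controls; CRC fit, curve class.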
TDP1 block: blocks human tyrosyl-DNA phosphodiesterase 1; hit rate 0.28% among 350,000; Potency, µM (doses to about 130 µM), for the others: top-dose activity change, negative = inhibition, usual class: inhibitors; recombinant TDP1, AlphaScreen DNA substrate cleavage; further: potency means the concentration at half of the fitted maximal effect; on the % scale 0 is the no-effect control and ±100 the full control effect; nearly all actives have a fitted effect of over 40% in size
Target sequence (Q9NUW8 whole entry, looked up): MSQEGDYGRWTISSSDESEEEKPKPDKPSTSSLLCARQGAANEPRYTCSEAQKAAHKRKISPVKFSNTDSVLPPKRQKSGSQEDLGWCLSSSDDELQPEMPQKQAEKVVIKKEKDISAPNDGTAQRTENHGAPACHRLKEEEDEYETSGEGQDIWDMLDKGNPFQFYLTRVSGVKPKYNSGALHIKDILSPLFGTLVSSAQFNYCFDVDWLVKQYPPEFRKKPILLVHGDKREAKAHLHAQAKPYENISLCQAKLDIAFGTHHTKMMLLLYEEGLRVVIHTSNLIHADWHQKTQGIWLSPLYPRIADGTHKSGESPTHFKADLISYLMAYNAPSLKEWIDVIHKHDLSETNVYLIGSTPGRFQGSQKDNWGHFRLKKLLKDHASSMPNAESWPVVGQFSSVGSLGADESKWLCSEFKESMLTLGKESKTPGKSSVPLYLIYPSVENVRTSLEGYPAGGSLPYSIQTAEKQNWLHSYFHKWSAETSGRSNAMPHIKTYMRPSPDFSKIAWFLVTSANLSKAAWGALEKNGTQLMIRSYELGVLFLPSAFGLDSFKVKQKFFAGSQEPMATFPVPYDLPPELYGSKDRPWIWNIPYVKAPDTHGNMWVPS
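Here, a 5' biotin and 3' phosphotyrosine-FITC DNA oligonucleotide reports Tdp1 activity: intact substrate bridges AlphaScreen beads, while cleavage leaves a 3' phosphate and drops signal. All incubations at room temperature.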
The depositor's hits bear a star; ? = inconclusive; . = not tested or not shown; [ ] = remark or other dose. Unless noted, the call rests on the fitted dose curve; in most records, active means well fitted curve in the direction sought with a large enough effect; inconclusive means small, poorly fitted or top-dose-only effect, or another doubt; inactive means no such curve, though single readings can be large; an effect the other way counts as inactive or inconclusive.

SMILES	DT40 TDP1 no CPT	DT40 TDP1 CPT	IL1B secr inh	HepG2 viability	TGFb inhibitor	TDP1 block
COc1ccc(NC(=O)c2cc(C3CCCCN3C(=O)c3ccccc3)on2)c(C)c1 (stereo not drawn)	9.2µM*	18.4µM*	11.0	-24.0%	-29.7%	.
CC(OCCN1CCCC1)(c1ccc(F)cc1)c1ccc(F)cc1	?	?	-59.5*	-29.7%	-26.9%	-2.6%
C/C(=N/NC(=S)Nc1cccc(C)c1)c1cccc([N+](=O)[O-])c1	13µM*	11.6µM*	-20.7	-35.1%	?	7.6%
NC(=O)c1cc[n+](CC2=C(C(=O)[O-])N3C(=O)[C@@H](NC(=O)Cc4cccs4)[C@H]3SC2)cc1	-19.5%[21.1 µM]	-5.6%[21.1 µM]	.	.	.	.
Cc1ccc2nc(-c3ccc(NC(=O)C(C)Sc4nncs4)cc3)sc2c1 (stereo not drawn)	9.2µM*	?	-20.5	-43.3%	-2.5%	.
NC(Cc1c[nH]c2ccccc12)C(=O)NCC(=O)O (stereo not drawn)	9.7%	-4.3%	.	.	.	15.5%
Cc1cc(OCC(=O)Nc2ccccc2C(N)=O)c2c(C)cc(=O)oc2c1	23.1µM*	?	-12.1	-19.3%	3.3%	.
Cc1cc(C(=O)N2CCCC(C(=O)c3ccc4ccccc4c3)C2)n(C)n1 (stereo not drawn)	20.6µM*	?	19.0	-17.5%	-12.6%	0.0%
CCOC(=O)C1CCN(C(=O)Cn2ncc3c4ccccc4n(Cc4ccc(F)cc4)c3c2=O)CC1	1.84µM*	3.26µM*	.	-21.0%	?	2.5%
COc1cc(/C=C/C(=O)N2CCN(CC(O)COc3ccccc3)CC2)cc(OC)c1OC (stereo not drawn)	20.6µM*	?	-5.8	-12.4%	4.3%	4.0%
COc1cccc(C(=O)Nc2c3c(nn2-c2ccc(Cl)cc2)CS(=O)(=O)C3)c1	?	-19.2%	.	-11.4%	15.5%	7.8%
C=CC[C@@H]1C=C[C@H](O/N=C\[C@@H](C)[C@H](OCc2ccccc2)C(C)C)[C@H](CO)O1	.	.	.	.	.	5.8%[21 µM]
O=S(=O)(NCCC1=CCCCC1)c1ccc(F)cc1	-2.5%	-25.3%	0.0	-20.2%	?	3.5%[56.1 µM]
COc1ccc2[nH]c(=O)c(CN(Cc3nnnn3Cc3ccco3)C3CCCCC3)cc2c1	16.4µM*	?	-11.1	6.1%	-17.4%	.
CCCc1ccc2oc(C(=O)N(Cc3ccncc3)CC3CCCO3)c(C)c2c1 (stereo not drawn)	18.4µM*	?	-84.6*	-28.0%	?	-14.9%
O=C(Nc1ccccc1C(=O)O)c1cccc(N2C(=O)c3ccccc3C2=O)c1	-13.5%	3.7%	13.8	-0.6%	2.6%	11.1%
Cc1c(NC(=O)CSc2nc(-c3ccco3)cc(C(F)(F)F)n2)c(=O)n(-c2ccccc2)n1C	-6.0%	?	-1.8	-3.7%	0.3%	3.3%
CC(C)NC(=O)N1CCC2(CC1)CCN(C(=O)c1ccco1)CC2	1.5%	8.6%	.	.	.	.
COc1ccc(N2CCN(C(=O)c3ccccc3Br)CC2)c([N+](=O)[O-])c1	14.6µM*	?	-61.2*	-18.7%	-10.1%	-5.5%
CCn1c(=O)c2cc(C(=O)NC3CCCCCC3)sc2c2ccccc21	16.4µM*	16.4µM*	.	-18.2%	-18.3%	4.6%
Cc1ccc(-c2nc3c(c(SCC(=O)Nc4cccc(C(=O)O)c4)n2)Cc2cccc(C)c2O3)cc1	?	-1.1%	.	-0.5%	-4.2%	.
O=C(c1ccco1)N1CCN(c2nc3c(F)cc(F)cc3s2)CC1	?	?	.	-19.9%	-18.9%	0.0%
Cc1cc(N2CCN(c3ccc(F)cc3)CC2)nc(-c2ccccc2)n1	8.2µM*	9.2µM*	-19.6	-14.1%	0.0%	2.4%
COc1ccc(C(=O)N/N=C/c2ccc(N(C)c3ccccc3)cc2)cc1	23.1µM*	?	?	-16.7%	0.0%	.
